The source of these data is PubChem BioAssay (Tox21).

Results filed as inconclusive are left out. Unmarked numbers belong to inactive results. The call rests on the fitted dose curve; in most records, active means well fitted activation curve with a large enough effect in the signal ratio in the repeat runs, with a control signal flat (not every such curve was filed as active); inconclusive means weak or mixed curves; inactive means flat fitted curve, though single readings scatter; the % refers to the signal ratio.
On the % scale 0 is the no-effect control and ±100 the full control effect.

This test in a line: qHTS assay for small molecule activators of the heat shock response signaling pathway (AID 743210). The settings on record: HeLa HSE-bla reporter, beta-lactamase ratio, 5 h; series mostly up to 62.6 µM; activation: at the top concentration. An excerpt:
U.S. Tox21 Program National Center for Advancing Translational Sciences [NCATS] NIH Chemical Genomics Center [NCGC] U.S. Environmental Protection Agency [EPA] National Institutes of Environmental Health Sciences [NIEHS] National Toxicology Program [NTP] U.S. Food and Drug Administration [FDA] Tox21 Assay Overview: Various chemicals, environmental and physiological stress conditions may lead to the activation of heat shock response/ unfolded protein response (HSR/UPR). There are three heat shock transcription factors (HSFs) (HSF-1, -2, and -4) mediating transcriptional regulation of the human HSR. To identify the compounds that activate HSR signaling, HSE-bla HeLa cell line (Invitrogen, Carlsbad, CA, USA) containing a beta-lactamase reporter gene under the control of the heat shock response elements was used to screen the Tox21 10K compound library.
Tox21 Assay Protocol Summary: The CellSensor HSE-bla HeLa cells (Invitrogen, Carlsbad, CA, USA) were dispensed at 1500 cells/6uL/well into 1536-well black wall/clear bottom plates using a Multidrop combi (Thermo Fisher Scientific, Waltham, MA) dispenser. After the assay plates were incubated at 37 C and 5% CO2 overnight, 23 nL of compounds dissolved in DMSO, positive controls or DMSO only was transferred to the assay plate by a Pintool station (Kalypsys, San Diego, CA). The plates were incubated at 37 C for 5 h. After 1 uL of LiveBLAzerTM B/G FRET substrate was added using a Flying Reagent Dispenser (Beckman Coulter, Indianapolis, IN, USA), the plates were incubated at room temperature for 2.5 h, and fluorescence intensity was measured by an Envision plate reader (PerkinElmer, Shelton, CT).
A general note: qHTS replaces the single test concentration by a dilution series.
As for `O=C(Oc1ccccc1)Oc1ccccc1`, the “activation” value was 0.72%.

Turning to `COc1cc(/C=C/c2ccccc2)oc(=O)c1`, the “activation” value is 0.371% [at 81.1 µM].

Regarding `Cc1ccc(-c2ccccc2)cc1`, the “activation” value was -0.417%.

On to `COc1ccc(NC(=O)CC(C)=O)cc1`, for which the “activation” value was -1.54%.

Turning to `O=C1NC(=O)[C@@H]2CC=CC[C@H]12`, the “activation” value was -0.657%.

For `CCC(=O)C(=O)CC`, the “activation” value was 0.153% [at 81.1 µM].

Consider `Nc1nc2c(ncn2COCCO)c(=O)[nH]1`, for which the “activation” value is -0.0499%.

`CC1(C)CCC[C@]2(C)[C@H]3CCO[C@]3(C)CC[C@@H]12`: the “activation” value was -0.978%.

Consider `O[C@@H]([C@H](O)[C@H](O)CBr)[C@H](O)CBr`, for which the “activation” value was -0.0317%.

Regarding `CC(=O)Oc1cc2c(s1)CCN(C(C(=O)C1CC1)c1ccccc1F)C2` (stereo not given), the “activation” value was -0.5%.

For `C#Cc1ccc(-c2ccccc2F)cc1`, the “activation” value is 2.27%.

On to `CC1=CCC(=C(C)C)CC1`, for which the “activation” value was -1.3%.

Consider `Cc1cccc(C)c1NC(=O)c1ccc(N)cc1`, for which the “activation” value was -0.394%.

For the compound `S=c1nccc[nH]1`, the “activation” value is 3.53%.

`CN1CCC[C@@H]1CCO[C@](C)(c1ccccc1)c1ccc(Cl)cc1`: the “activation” value was -0.0291%.

Turning to `CC[C@H](C)COC(=O)/C=C/c1ccc(N=Cc2ccc(OC)cc2)cc1`, the “activation” value was 3.03%.

For `CC(C)Cn1cnc2c(N)nc3ccccc3c21`, the “activation” value is -0.922% [at 29.1 µM].

Regarding `CC(C)=CCC1=C(O)c2ccccc2C(=O)C1=O`, the “activation” value is -1.71%.

`CCc1ccc(Br)cc1`: the “activation” value was -1.37% [at 81.1 µM].

With `Cc1ccc(N/N=c2\c(=O)cc/c(=N\Nc3ccc(S(=O)(=O)O)cc3)c2=O)c(C)c1`, the “activation” value was -1.29%.

`Clc1ccnc(Cl)n1`: the “activation” value was -1.33% [at 81.1 µM].

Regarding `CC[N+](CC)(CC)CCOC(=O)C(C1CCCC1)C1CCCC1`, the “activation” value was -0.35%.

As for `COc1cc2nc(N3CCN(C(=O)c4ccco4)CC3)nc(N)c2cc1OC`, the “activation” value was -0.607% [at 29.1 µM].

In the case of `Cc1cc(C)c(/C=C2\C(=O)Nc3ccccc32)[nH]1`, the “activation” value is -6.79%.

Turning to `CN(C)CCN1CCN(c2cccc(Cl)c2)C1=O`, the “activation” value was -0.495%.

Regarding `CCOC(=O)NNc1ccc(N(CC)CC(C)O)nn1` (stereo not given), the “activation” value was -0.602%.

As to `Cc1c(N)cccc1C(F)(F)F`, the “activation” value is 0.29%.

`O=C(O)Cc1ccc2c(c1)C(=O)c1ccccc1CO2`: the “activation” value was -0.06%.

With `C=CC(C)(CCC=C(C)C)OC=O` (stereo not given), the “activation” value was 0.0296%.

As to `c1cnccn1`, the “activation” value was -0.249% [at 81.1 µM].

With `CCC(CC)C(C)CCOC(C)=O` (stereo not given), the “activation” value is 0.192%.

As to `O=[N+]([O-])c1ccc(O)cc1C(F)(F)F`, the “activation” value is -0.358%.

On to `OC/C=C/CO`, for which the “activation” value was -0.69%.

For the compound `Oc1ccccc1O`, the “activation” value was 5.37%.

On to `COC(C)=O`, for which the “activation” value is -1.1% [at 81.1 µM].

Regarding `C[Si](Cl)(c1ccccc1)c1ccccc1`, the “activation” value was 1.79%.

Take `Cc1c(C)c2c(c(C)c1OC(=O)c1cccnc1)CC[C@@](C)(CCC[C@H](C)CCC[C@H](C)CCCC(C)C)O2`: the “activation” value is -0.501%.

Turning to `CN1CCCCC1CCN1c2ccccc2Sc2ccc(S(C)=O)cc21` (stereo not given), the “activation” value is -0.161%.

`Nc1ccc(C(=O)O)c(O)c1`: the “activation” value is -2.14%.

In the case of `C=C(C)c1cccc(C(=C)C)c1`, the “activation” value is -1.15%.
